Data: PubChem BioAssay AID933 (National Center for Advancing Translational Sciences (NCATS), 2007)
Inconclusive results are not listed. Activity calls are given as the source filed them. Calls follow the shape of the dose curve; as a rule, active = well fitted activation curve with a large enough effect in the signal ratio, with a control signal flat; inconclusive = small, poorly fitted or top-dose-only effect, or a change in a side signal; inactive = flat fitted curve, though single readings scatter; the % refers to the signal ratio.

These compounds were tested against Thyrotropin receptor (Homo sapiens) (UniProt P16473) (assay: Secondary Concentration-Response Assay for Agonists of the Thyroid Stimulating Hormone Receptor: HTRF Activity Detection). Conditions: HEK293-TSHR cells, cAMP HTRF ratio, 30 min; series mostly up to 91.7 µM; activation: at the top concentration.
In short: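 cAMP accumulation was detected by antibody-based HTRF, excitation 330 nm, emissions 615 and 660 nm. Compounds acted for 30 min at room temperature on stably TSHR-transfected HEK 293 cells, with phosphodiesterase inhibitor RO 20-1724 (100 uM) in the medium.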
For activation in this document: % of control where 0% means no effect.
Potency is read from the fitted curve at half-maximal effect.

Sequence of Thyrotropin receptor (Homo sapiens) (P16473 whole entry, looked up): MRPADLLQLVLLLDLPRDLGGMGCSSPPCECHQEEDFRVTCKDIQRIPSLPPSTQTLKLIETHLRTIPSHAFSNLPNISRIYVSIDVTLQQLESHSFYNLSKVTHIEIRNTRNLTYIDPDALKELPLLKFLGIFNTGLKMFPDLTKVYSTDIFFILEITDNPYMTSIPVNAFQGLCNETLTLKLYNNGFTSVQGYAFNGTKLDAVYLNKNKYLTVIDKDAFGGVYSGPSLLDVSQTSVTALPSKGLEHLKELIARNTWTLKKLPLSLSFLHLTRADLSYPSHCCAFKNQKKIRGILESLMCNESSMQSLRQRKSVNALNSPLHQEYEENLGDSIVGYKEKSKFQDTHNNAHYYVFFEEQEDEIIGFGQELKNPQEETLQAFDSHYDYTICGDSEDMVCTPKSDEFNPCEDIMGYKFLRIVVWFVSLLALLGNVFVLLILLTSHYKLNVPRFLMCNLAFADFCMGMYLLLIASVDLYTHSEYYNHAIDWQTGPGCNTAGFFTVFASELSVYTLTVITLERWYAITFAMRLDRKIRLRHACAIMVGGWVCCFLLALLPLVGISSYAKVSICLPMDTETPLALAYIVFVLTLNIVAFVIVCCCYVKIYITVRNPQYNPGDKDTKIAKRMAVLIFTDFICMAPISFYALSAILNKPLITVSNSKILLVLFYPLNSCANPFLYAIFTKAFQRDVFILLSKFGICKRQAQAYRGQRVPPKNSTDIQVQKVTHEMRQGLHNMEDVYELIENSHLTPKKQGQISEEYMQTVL

Potency, active:
COc1ccc(CN(Cc2ccccc2)C(=O)c2ccccc2)cc1COc1ccc(NC(C)=O)cc1 8.91 µM, COc1ccc(C2Nc3ccccc3C(=O)N2Cc2cccc(-c3ccccc3)c2)cc1COc1ccc(NC(C)=O)cc1 (stereo unspecified) 2.24 µM, COc1ccc(C(=O)N(Cc2ccccc2)Cc2ccccc2)c(O)c1 25.1 µM, COc1ccc(C2Nc3ccccc3C(=O)N2Cc2cccc(C(F)(F)F)c2)cc1COc1ccc(NC(C)=O)cc1 (stereo unspecified) 4.47 µM, COc1ccc(C(=O)N(Cc2cccs2)Cc2cccs2)c(O)c1 15.8 µM, COc1ccc(CN(Cc2ccccc2)C(=O)C2CC2)cc1COc1ccc(NC(C)=O)cc1 15.8 µM, COc1ccc(C2Nc3ccccc3C(=O)N2CCc2ccccc2)cc1COc1ccc(NC(C)=O)cc1 (stereo unspecified) 7.94 µM, COc1ccc(C2Nc3ccc(NC(=O)COC(C)=O)cc3C(=O)N2Cc2ccccc2)cc1COc1ccc(NC(C)=O)cc1 (stereo unspecified) 8.91 µM, COc1ccc(C2Nc3ccc(NC(C)=O)cc3C(=O)N2Cc2cccc(Cl)c2)cc1COc1ccc(NC(C)=O)cc1 (stereo unspecified) 7.94 µM, COc1ccc(C2Nc3ccc(Cl)cc3C(=O)N2Cc2ccccc2)cc1COc1ccc(NC(C)=O)cc1 (stereo unspecified) 14.1 µM

activation, inactive:
N#Cc1ccc(C(=O)N(Cc2ccco2)Cc2cccs2)cc1 4.24%, COc1cc(C2Nc3ccccc3C(=O)N2c2ccc(Cl)cc2)c(Cl)cc1OCC(=O)O (stereo unspecified) 0.666%, COc1ccc(C2Nc3ccccc3C(=O)N2CCc2ccc(Cl)cc2Cl)cc1COc1ccc(NC(C)=O)cc1 (stereo unspecified) 2.61%, C=C(C)Cn1c(-c2ccccc2)nc2ccccc21 0.0214% [at 0.00035 µM], O=C(CN(Cc1ccccc1Cl)C(=O)Cn1nnc(-c2cccs2)n1)NCC1CCCO1 (stereo unspecified) 0.671% [at 0.00035 µM], O=C(COC(=O)C12CC3CC(CC(C3)C1)C2)NCC1CCCO1 (stereo unspecified) 1.2%, COc1ccc(-c2nc3ccc(NC(=O)COC(C)=O)cc3c(=O)n2Cc2ccccc2)cc1COc1ccc(NC(C)=O)cc1 16.2%, COc1ccc(C2Nc3ccccc3C(=O)N2Cc2ccccc2)cc1COc1ccccc1OC (stereo unspecified) 15.1%, COc1ccc(C2Nc3ccccc3C(=O)N2C2CCCC2)cc1COc1ccc(NC(C)=O)cc1 (stereo unspecified) 29.4%, CC(c1ccco1)N(C(=O)c1ccc(Cl)s1)c1ccccn1 (stereo unspecified) 0.422% [at 0.00035 µM], COc1cc(C2Nc3ccccc3C(=O)N2Cc2ccccc2)ccc1OCc1ccc(NC(C)=O)cc1 (stereo unspecified) 8.19%, COC(=O)COc1ccc(Cl)cc1C1Nc2ccccc2C(=O)N1c1ccc(OC)cc1 (stereo unspecified) 3.2%, O=C(c1ccco1)N(Cc1cccs1)c1ccc(O)cc1 1.56%, CCn1c(=O)c(C(=O)CN2CCCc3ccccc32)c(N)n(Cc2ccccc2)c1=O 0.971%, COc1cc2c(N3CCOCC3)cc(O)c(CC(=O)Nc3ccccc3)c2cc1OC 0.478% [at 0.00035 µM], Cc1cc(Cl)c(S(=O)(=O)Nc2ccc3c(c2)OCO3)cc1OCC(N)=O -1.33% [at 0.00035 µM], COCCNC(=O)C(c1ccc(C)o1)N(C(=O)c1snc(C(N)=O)c1N)c1ccc(C)cc1 (stereo unspecified) -0.472% [at 0.00035 µM], O=C1c2ccccc2NC(c2ccccc2O)N1Cc1ccccc1 (stereo unspecified) 3.61%, O=C1c2ccccc2NC(c2ccccc2O)N1Cc1ccco1 (stereo unspecified) 0.199%, COc1cccc(OCc2cc(C3Nc4ccccc4C(=O)N3c3ccccc3)ccc2OC)c1 (stereo unspecified) 1.73%, COc1ccc(C2Nc3ccccc3C(=O)N2Cc2ccco2)cc1OC (stereo unspecified) 1.75%, CC(C)CC(=O)Nc1cccc(-c2cn3ccsc3n2)c1 0.105% [at 0.00035 µM], CCCN1C(=O)c2ccccc2NC1c1ccc(OC)c(CSc2ccccn2)c1 (stereo unspecified) 3.44%, Cc1ccccc1N1C(=O)c2ccccc2N2C(=O)c3ccccc3C12 (stereo unspecified) 1.03%, COc1ccc2c(c1)C1(Nc3ccccc3C(=O)N1c1ccccc1)C(=O)N2 (stereo unspecified) 0.63%, CCOc1cc(C2Nc3ccccc3C(=O)N2c2ccccc2)ccc1O (stereo unspecified) 1.67%
